Results filed as inconclusive are left out. Calls of active or inactive are those of the source. Rule for the calls: active = hit-call score of the fitted dose curve at least 0.9, where 1 is the maximum; inconclusive = response in the unintended direction; inactive = score below 0.9.
Assay: Tanguay_ZF_120hpf_YSE_legacy: (Legacy) Oregon State University Tanguay Lab 120 Hour Post-fertilization zebrafish Assay for Yolk Sac Edema (AID 2283634);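 for AC50: actives raise the incidence of yolk sac edema above the DMSO baseline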
Description: Tanguay_ZF_120hpf_legacy is a whole embryo, multiplexed endpoint assay using zebrafish larvae exposed for 120 hours post fertilization on a 96-well plate.Tanguay_ZF_120hpf_YSE_legacy is one of one assay component(s) measured or calculated from the Tanguay_ZF_120hpf_legacy assay. It is designed to make measurements of zebrafish development as detected with brightfield microscopy of developing zebrafish embryos.Data from the assay component Tanguay_ZF_120hpf_YSE_legacy was analyzed into 1 assay endpoints. This assay endpoint, Tanguay_ZF_120hpf_YSE_legacy, was analyzed in the positive analysis fitting direction relative to DMSO as the negative control and baseline of activity. Using a type of morphology reporter, gain-of-signal activity can be used to understand changes in developmentals as they relate to the whole embryo. To generalize the intended target to other relatable targets, this assay endpoint is annotated to the zebrafish development intended target family, where the subfamily is extra-embryonic membrane development.
Zebrafish husbandry: Tropical 5D wild-type adult zebrafish were housed in at an approximate density of 1000 per 100 gallon tank at the Sinnhuber Aquatic Research Laboratory, Oregon State University, Corvallis, OR. Each tank was kept at standard laboratory conditions of 28C on a 14-h light/10-h dark photoperiod in fish water consisting of reverse osmosis water supplemented with a commercially available salt (Instant Ocean). Spawning funnels were placed into the tanks the night prior, and embryos were collected and staged. To increase bioavailability, the chorion was enzymatically removed using pronase (63.6mg/ml, >/= 3.5U/mg, Sigma-Aldrich: P5147) at 4 hours post fertilization (hpf) using a custom automated dechorionator.Chemical exposures: Six hpf dechorionated embryos were placed 1 embryo per well in a 96-well plate prefilled with 90 ul of EM using automated embryo placement systems (AEPS). Ten microliters of each row of dilution plate 2 was added to 2 exposure plates. The final DMSO concentration used was 0.64% (vol/vol). Thirty-two embryos were also exposed to 5uM trimethyltin chloride (positive control). Plates were sealed to prevent evaporation and foil covered to reduce light exposure and kept in a 28C incubator. Embryos were statically exposed until 120 hpf. At 24 hpf, embryos were assessed for photomotor response using a custom photomotor response analysis tool (PRAT) and for developmental toxicity endpoints (MO24: mortality at 24 hpf, DP: developmental progression, SM: spontaneous movement, and NC: notochord distortion). At 120 hpf, locomotor activity was measured using Viewpoint Zebralab and assessed for 18 endpoints. Zebrafish acquisition and analysis program (ZAAP), a custom program designed to inventory, acquire, and manage zebrafish data, was used to collect developmental endpoints as either present or absent (i.e., binary responses were recorded). If mortality occurred for an embryo (at either 24 or 120 hpf), the non-mortality endpoints were not measured.

Row | SMILES | outcome | AC50
1 | CC(C)=CC1C(C(=O)OCN2C(=O)C3=C(CCCC3)C2=O)C1(C)C (stereo not given) | inactive | 
2 | O=[N+]([O-])c1cc(C(F)(F)F)c(Cl)c([N+](=O)[O-])c1Nc1ncc(C(F)(F)F)cc1Cl | inactive | 
3 | Nc1nc(N)nc(NC2CC2)n1 | inactive | 
4 | COP(=O)(OC)OC(Br)C(Cl)(Cl)Br (stereo not given) | inactive | 
5 | CON=C(C(=O)OC)c1ccccc1CON=C(C)c1cccc(C(F)(F)F)c1 |  | 7.29 µM (active)
6 | CCOP(=S)(OCC)Oc1ccc([N+](=O)[O-])cc1 | inactive | 
7 | COP(=O)(NC(C)=O)SC (stereo not given) | inactive | 
8 | CCOP(=S)(Oc1cnc(C(C)(C)C)nc1)OC(C)C (stereo not given) | inactive | 
9 | CC(C)[C@H](C(=O)O[C@H](C#N)c1cccc(Oc2ccccc2)c1)c1ccc(Cl)cc1 |  | 3.2 µM (active)
10 | CCNc1nc(Cl)nc(NC(C)(C)C#N)n1 | inactive | 
11 | O=C(O)c1cc(Oc2ccc(C(F)(F)F)cc2Cl)ccc1[N+](=O)[O-] | inactive | 
12 | CSc1nc(NC(C)C)nc(NC(C)C)n1 | inactive | 
13 | COc1cc(OC)nc(Sc2cccc(Cl)c2C(=O)O)n1 | inactive | 
14 | CC(C1CC1)C(O)(Cn1cncn1)c1ccc(Cl)cc1 (stereo not given) |  | 36.3 µM (active)
15 | CCOP(=S)(OCC)SCCSCC | inactive | 
16 | CCCCSP(=O)(SCCCC)SCCCC |  | 7.24 µM (active)
17 | N#CSCSC#N | inactive | 
18 | CCCSP(=O)(OCC)SCCC | inactive | 
19 | S=C1NCCN1 | inactive | 
20 | C#CCC1=C(C)C(OC(=O)C2C(C=C(C)C)C2(C)C)CC1=O (stereo not given) | inactive | 

Row | SMILES | outcome | AC50
21 | CCCCOC(=O)[C@@H](C)Oc1ccc(Oc2ccc(C#N)cc2F)cc1 | inactive | 
22 | CC(=NC#N)N(C)Cc1ccc(Cl)nc1 | inactive | 
23 | CN1COCN(Cc2cnc(Cl)s2)C1=N[N+](=O)[O-] | inactive | 
24 | CCCOCC(=Nc1ccc(Cl)cc1C(F)(F)F)n1ccnc1 | inactive | 
25 | CSC1=N[C@@](C)(c2ccccc2)C(=O)N1Nc1ccccc1 |  | 3.52 µM (active)
26 | CC(Oc1cccc(Cl)c1)C(=O)O (stereo not given) | inactive | 
27 | CCOP(=O)(NC(C)C)Oc1ccc(SC)c(C)c1 (stereo not given) |  | 24.8 µM (active)
28 | C[N+]1(C)CCCCC1 | inactive | 
29 | CCCCOC(=O)c1ccccc1C(=O)O | inactive | 
30 | CNc1cnn(-c2cccc(C(F)(F)F)c2)c(=O)c1Cl | inactive | 
31 | CCOC(=O)CC(SP(=O)(OC)OC)C(=O)OCC (stereo not given) | inactive | 
32 | CCOP(=O)(SC(C)CC)N1CCSC1=O (stereo not given) | inactive | 
33 | CCC(CC)Nc1c([N+](=O)[O-])cc(C)c(C)c1[N+](=O)[O-] | inactive | 
34 | C#CC(C)(C)NC(=O)c1cc(Cl)cc(Cl)c1 | inactive | 
35 | CCCOc1nn(C(=O)NS(=O)(=O)c2ccccc2C(=O)OC)c(=O)n1C | inactive | 
36 | FC(F)C(F)(F)OCC(Cn1cncn1)c1ccc(Cl)cc1Cl (stereo not given) |  | 43.2 µM (active)
37 | CN(C)NC(=O)CCC(=O)O | inactive | 
38 | CCOP(=S)(OCC)Oc1cc(C)nc(C(C)C)n1 | inactive | 
39 | CNC(=O)ON=C(SC)C(=O)N(C)C | inactive | 
40 | CN(C)C(=O)Nc1cccc(C(F)(F)F)c1 | inactive | 
